Experimental data reported in the supplement of paper PMC4166925.
± gives the standard deviation of the averaged measurements. In all, about 33,000 sequences were measured (“E-score (dimensionless, -0.5 to 0.5)”: median about -0.046, highest 2% from about 0.36 on). The full list was thinned out, with the highest values kept by preference.

system: T1, SpTbr T-box DNA-binding domain (GST fusion); assay: PBM E-score of 8-mer (E-score (dimensionless, -0.5 to 0.5)); Tbr is Tbrain of the sea star Patiria miniata (Pm) or the sea urchin Strongylocentrotus purpuratus (Sp); higher = stronger binding preference; settings: the construct has about 5 more residues each side
T1 sequence: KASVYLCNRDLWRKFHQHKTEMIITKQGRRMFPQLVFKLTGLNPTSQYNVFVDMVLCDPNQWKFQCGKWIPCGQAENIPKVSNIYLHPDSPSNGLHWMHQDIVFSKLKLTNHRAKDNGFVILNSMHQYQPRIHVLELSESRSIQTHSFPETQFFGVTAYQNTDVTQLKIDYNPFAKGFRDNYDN
Protocol: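 Universal protein-binding microarray (Agilent AMADID 016060, 60-bp probes with a 35-bp variable region) incubated with 200 nM GST-fused Strongylocentrotus purpuratus Tbr T-box DNA-binding domain (residues 362-554) in PBS pH 7.5. Scored for every ungapped 8-mer (given with its reverse complement) as E-score (range -0.5 to 0.5; >0.45 counts as bound) and Z-score of median probe intensity. Two replicate arrays (datasets 1 and 2).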
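Note: protein at 200 nM in PBS on universal double-stranded arrays.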

Sequence	PBM E-score of 8-mer
AACGTGTA	0.135 ± 0.074
AAAGCAAA	0.00628 ± 0.091
ATGTAGGG	-0.355 ± 0.013
GCAAGAGC	-0.0244 ± 0.092
CATGGGCC	-0.352 ± 0.015
CACTAGCG	0.139 ± 0.072
CACCACAC	0.3556 ± 0.0015
ATGGGGGC	-0.283 ± 0.021
AAGGTACG	-0.0434 ± 0.066
GGAGAACC	0.0265 ± 0.00056
TAGTGAGA	0.209 ± 0.089
ATATGTCG	0.139 ± 0.047
CAGCTAGG	0.101 ± 0.087
AATTGTTC	0.0645 ± 0.035
CCCCTTAG	-0.184 ± 0.068
AATAGGTC	-0.154 ± 0.017
GACACTTA	0.393 ± 0.0065
GCTGTGAC	0.161 ± 0.042
ATTGAAGG	-0.0895 ± 0.13
GTCGCGTA	0.0514 ± 0.011
ACTGCGAT	0.117 ± 0.0014
AACGCAAA	0.0563 ± 0.092
AGTGCTAC	0.245 ± 0.027
TAACATTA	-0.0674 ± 0.087
CCTAGGCC	-0.0372 ± 0.013

Sequence	PBM E-score of 8-mer
ACCATTGA	0.0727 ± 0.061
TAAATGTA	-0.0999 ± 0.021
ACTGTGAA	0.413 ± 0.0064
AGCCTACC	-0.245 ± 0.012
AGTTGTCC	-0.136 ± 0.07
AACAGGTA	0.0912 ± 0.072
GCCCCAAC	0.133 ± 0.059
ATTTCACA	0.4303 ± 0.0022
AAACCTGT	0.0331 ± 0.12
CACCTTGG	0.45 ± 0.005
GCGTGCCA	0.128 ± 0.01
AGTGTCGC	0.412 ± 0.016
AGCACCCT	0.202 ± 0.025
ATTAGGAG	-0.247 ± 0.041
CTTTCAGC	-0.162 ± 0.032
GTCACCGA	0.0907 ± 0.0094
ATCGTCAA	0.158 ± 0.0046
GATCTCAA	0.0536 ± 0.028
CCCCTACG	-0.185 ± 0.019
CATGACAC	0.3587 ± 0.0021
AATCGCAC	0.4074 ± 0.00091
CTACTACC	-0.112 ± 0.033
TCACACGA	0.387 ± 0.0091
CATCTCTA	-0.0506 ± 0.074
GGCGTTAA	0.387 ± 0.0042

Sequence	PBM E-score of 8-mer
CTGACACC	0.4611 ± 0.0014
CGATCACA	0.396 ± 0.0068
AGAAGTGA	0.289 ± 0.014
CCGTACAA	-0.197 ± 0.0048
ATGTTAGA	-0.136 ± 0.095
CGCGTGAG	0.313 ± 0.0063
GCTCGCAA	0.224 ± 0.021
CATCACAG	0.184 ± 0.0071
TATGACAA	0.0285 ± 0.073
CTAGCACC	0.415 ± 0.014
ATGCTTCG	0.0174 ± 0.071
ACACTCTA	0.325 ± 0.017
CAGAGTTC	-0.129 ± 0.032
TCACCTCA	0.387 ± 0.0086
CTGACAAA	0.0345 ± 0.084
AATGCAGT	-0.188 ± 0.028
CTGGGACC	-0.174 ± 0.015
CCCGACAA	0.154 ± 0.02
AAAAGGTG	0.41 ± 0.0094
CTCACCTC	0.444 ± 0.0047
AGGTCGAC	-0.00677 ± 0.036
CATCTGTA	-0.0572 ± 0.038
CCGTGTGC	0.0129 ± 0.03
ACTTGAGG	-0.00245 ± 0.078
GCTGTCAA	0.318 ± 0.049

Sequence	PBM E-score of 8-mer
GCTGTTCC	-0.0355 ± 0.05
GGCACCCA	0.173 ± 0.021
TGTCAAAA	0.289 ± 0.021
GCGCGAAA	0.4374 ± 0.0039
AGCGGGCA	-0.0395 ± 0.016
CGCATAGA	-0.0202 ± 0.12
CCCTCACG	0.153 ± 0.063
CAGTGTGG	0.243 ± 0.043
AAACCATC	-0.0776 ± 0.02
CAACCTGC	0.149 ± 0.015
GGCGCTAA	0.4 ± 0.035
GACCTACC	-0.129 ± 0.006
CACCTTCA	0.412 ± 0.0047
CGGCGATA	0.094 ± 0.028
GGTACTAC	-0.3 ± 0.033
AACCTCTC	-0.0774 ± 0.028
CCTGTCAC	0.3163 ± 0.0011
ATTCACAA	0.299 ± 0.061
TCTGCGAA	0.202 ± 0.04
AGCAGGTG	0.377 ± 0.00094
CTGAGAAC	0.0561 ± 0.038
ACACCCCA	0.376 ± 0.013
CTTCACCC	0.123 ± 0.04
ATCACTTG	0.169 ± 0.064
CCGCTACC	0.162 ± 0.04

Sequence	PBM E-score of 8-mer
GGCGAACA	0.137 ± 0.018
ATGACAAA	-0.0554 ± 0.028
ATCGCAGC	0.0579 ± 0.024
ACTCAATC	-0.0092 ± 0.032
GGTCAACA	0.114 ± 0.02
ACTAGGTC	-0.14 ± 0.024
ACCTGTGA	0.3985 ± 0.0028
AGACACCA	0.251 ± 0.032
ATCACAGA	0.102 ± 0.074
CGTCTACA	0.0944 ± 0.046
GCGCCACA	0.223 ± 0.014
CGTCGCAC	0.327 ± 0.0036
ACATATTC	0.203 ± 0.049
GTGTCAAC	0.4761 ± 0.0027
CGTTGGGA	-0.121 ± 0.024
CGCGCCTA	0.356 ± 0.037
CTTGTCAC	0.39 ± 0.013
ACAAGTGG	0.355 ± 0.012
CATTCACA	0.427 ± 0.014
ATACGCAC	0.153 ± 0.063
CCTTCACC	0.14 ± 0.013
CTGAAAGC	-0.193 ± 0.033
ATGATCAC	0.1861 ± 0.0015
ACTGTGAT	0.242 ± 0.0029
ACTAGGCA	-0.204 ± 0.036

Sequence	PBM E-score of 8-mer
GCACTTCC	0.326 ± 0.017
GGACACCC	0.185 ± 0.023
ATTGCGAC	-0.0335 ± 0.048
CGCGCCTC	0.365 ± 0.039
CCCAGAGG	-0.127 ± 0.05
GTTCAACA	-0.118 ± 0.054
CACACTCG	0.426 ± 0.019
AGGTGCAA	0.414 ± 0.005
CCGTGAAC	0.353 ± 0.0099
ATGGTGGC	0.274 ± 0.028
GATTTTGA	-0.0555 ± 0.0057
CTGCGATA	0.0968 ± 0.04
ACCACACT	0.328 ± 0.0063
AGGTGGGC	-0.0803 ± 0.021
GTGAGAAC	0.4469 ± 0.0042
GACGTTCC	-0.197 ± 0.016
AACCTACC	-0.182 ± 0.056
AGTTCGCA	0.3728 ± 0.00053
CTTGTCAA	0.355 ± 0.0065
ACCGCTGC	0.0922 ± 0.006
AGTCGCAC	0.387 ± 0.0041
GTCAATAA	0.129 ± 0.034
CTCTCAGA	-0.187 ± 0.0034
GAGGTGAA	0.198 ± 0.0028
GGTAGGCA	-0.079 ± 0.028

Sequence	PBM E-score of 8-mer
CCACCCTC	0.0803 ± 0.068
AACACGCT	0.185 ± 0.073
ACACCCGA	0.41 ± 0.0072
ATAGAGCG	-0.0811 ± 0.011
GCTGTGAA	0.4045 ± 0.0013
CGTGTCGA	0.264 ± 0.013
AGACAGCG	-0.00288 ± 0.048
GCCCGTCC	-0.216 ± 0.0065
AACACCAA	0.356 ± 0.012
AGGGTGCA	0.188 ± 0.025
ACGATCAC	0.119 ± 0.031
GCGTGACC	0.369 ± 0.004
ATCAGGTC	-0.171 ± 0.075
AGTGACAG	0.3301 ± 0.0022
CGTGCACG	0.00996 ± 0.044
AATAGCAA	0.151 ± 0.019
CACTCAGG	-0.0871 ± 0.041
AATCTTCC	-0.133 ± 0.036
ACACCCGG	0.317 ± 0.042
CAGGTGCC	0.388 ± 0.034
ATTTCACC	0.0204 ± 0.024
TAAGGTAA	-0.107 ± 0.0024
